LmPK inhibitor: inhibitors of Leishmania mexicana pyruvate kinase; Q27686; purified LmPK, Kinase-Glo ATP luminescence, 1 h; Potency, µM (titrated, usually from 57.5 µM), for inactives: top-dose activity change, negative = inhibition, hits mostly inhibitors; hit rate 0.37% among 290,000; also: potency is read from the fitted curve at half-maximal effect; % is scaled to controls: 0 for no effect and ±100 for the full control effect
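Purified LmPK (0.1 nM) converted ADP (0.1 mM) to ATP with PEP (0.5 mM) in imidazole buffer pH 7.2 with KCl and MgCl2, 1 h at room temperature. ATP was read by Kinase-Glo luminescence; data normalized to uninhibited and no-enzyme controls.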
Cycloheximide cs: counter-screen for Shiga toxin inhibitors: cycloheximide protein synthesis inhibition; cell reporter, cycloheximide protein synthesis inhibition counterscreen; max response, %; hit rate 12% among 300,000; AID 2314; in the data active = max response mostly above about 13%, no sharp cut-off; inactive = mostly below about 14%; also: read at 38.3 µM for the half of the compounds with a filed dose; 0% is about no effect
RE007 growth inh: less growth of the S. pombe RE007 Vpr strain | S. pombe RE007 Vpr strain, BacTiter-Glo ATP luminescence, 24 h | Potency, µM (highest dose often 92.2 µM), inactives show at the highest dose activity change, negative = less growth, hits mostly inhibitors | hit rate 0.21% among 360,000; active = well fitted falling curve with a large enough effect; inconclusive = small, poorly fitted or top-dose-only effect; inactive = no such curve, though single readings can be large or run the other way; also: potency is read from the fitted curve at half-maximal effect; % is scaled to controls: 0 for no effect and ±100 for the full control effect; nearly all actives have a fitted effect of over 50% in size
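Fission yeast RE007 carrying one integrated HIV-1 vpr copy, seeded at OD 0.01 in PMG+AL medium with 23 nL pinned compound. Grown 24 h at 30 degrees; viability read by BacTiter-Glo luminescence after 5 min.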
Tb PYK inh: T. brucei pyruvate kinase inhibition; Q57TT1; TbPYK enzyme, Kinase-Glo Plus ATP luminescence, 45 min; Potency, µM (doses to about 76.8 µM), for the others: at the highest dose activity, negative = inhibition, most hits filed as inhibitors; hit rate 0.12% among 410,000; AID 624173; also: potency is read from the fitted curve at half-maximal effect; % is scaled to controls: 0 for no effect and ±100 for the full control effect; nearly all actives have a fitted effect of over 50% in size
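Activity of T. brucei pyruvate kinase was followed by Kinase-Glo Plus luminescence after the enzyme reacted 45 min at room temperature with 130 uM ADP (final) and substrate. Test compounds were added before ADP at multiple concentrations.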
FBPA Giardia inh: blocks Giardia fructose-bisphosphate aldolase activity; purified Giardia FBPA; A8B2U2; hit rate 0.71% among 290,000; Potency, µM (titrated, usually from 59.6 µM), for inactives: at the top dose activity, negative = inhibition, usual class: inhibitors; also: potency is read from the fitted curve at half-maximal effect; % is scaled to controls: 0 for no effect and ±100 for the full control effect; nearly all actives have a fitted effect of over 55% in size
Target sequence (A8B2U2 whole entry, looked up): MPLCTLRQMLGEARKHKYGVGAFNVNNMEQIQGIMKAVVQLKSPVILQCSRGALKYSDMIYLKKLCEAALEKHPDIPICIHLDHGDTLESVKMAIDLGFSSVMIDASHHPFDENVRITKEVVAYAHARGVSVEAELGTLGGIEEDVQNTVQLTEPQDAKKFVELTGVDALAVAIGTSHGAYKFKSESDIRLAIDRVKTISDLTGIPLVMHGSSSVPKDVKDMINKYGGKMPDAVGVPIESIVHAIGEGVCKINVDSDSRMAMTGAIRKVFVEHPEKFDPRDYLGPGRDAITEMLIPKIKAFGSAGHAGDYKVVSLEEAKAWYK
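Giardia FBPA (40 nM reagent) was preincubated 10 min at RT with compound (up to 57.5 uM final), then substrate plus GAPDH/TPI/NAD/arsenate coupling system with diaphorase/resazurin was added; resorufin fluorescence (525/598 nm) was read after 20 min.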
Shiga toxin inh: blocks Shiga toxin action in Vero cells. Vero cells, Shiga toxin protein synthesis inhibition reporter. inhibition, % at 38.7 µM. hit rate 9.2% among 290,000; in the data active = inhibition mostly above about 28%, no sharp cut-off; inactive = mostly below about 43%; also: 0% is about no effect
* marks the source's active call; other numbers are inactive results; ? = inconclusive; nt = no result shown; [ ] = remark or other dose. This is one part of a sample in which hits are shown more often than they occur. Unless noted, calls follow the shape of the dose curve; as a rule, active = well fitted curve in the direction sought with a large enough effect; inconclusive = small, poorly fitted or top-dose-only effect, or another doubt; inactive = no such curve, though single readings can be large; an effect the other way counts as inactive or inconclusive.

SMILES	LmPK inhibitor	Cycloheximide cs	RE007 growth inh	Tb PYK inh	FBPA Giardia inh	Shiga toxin inh
CCN1CCN(CCCNC(=O)C2CCCN(c3nc4c(C)cc(C)cc4s3)C2)CC1 (configuration not stated)	-1.4%	13.2*	-12.2%	-2.5%	1.5%	41.8*
CS(=O)(=O)Nc1ccc(C2=NN(S(C)(=O)=O)C(c3ccc4c(c3)OCO4)C2)cc1 (configuration not stated)	1.2%	30.1*	4.8%	-17.7%	-0.1%	85.0*
CCOC(=O)C1=C(C)NC(C)=C(C(=O)OC)[C@@H]1c1cccc([N+](=O)[O-])c1	nt	nt	nt	nt	2.2%[21.7 µM]	nt
Cc1ccc(C2C(C(=O)c3cccs3)=C(O)C(=O)N2CCN2CCOCC2)o1 (configuration not stated)	-5.0%	23.7*	2.1%	0.1%	?	49.9*
CC1(C)CC(=O)C2=C(C1)NC(=S)C(C#N)C21CCCCC1 (configuration not stated)	-11.4%	-1.6	-12.8%	2.82µM*	?	-3.6
Cc1ccc(S(=O)(=O)ON=C2CCN(S(=O)(=O)c3ccccc3)CC2)cc1	0.4%	-5.1	8.1%	-0.8%	-7.9%	-8.7
CC(=O)c1ccccc1NS(=O)(=O)c1cc2c(cc1C)NC(=O)CO2	nt	nt	nt	-5.7%[15.4 µM]	nt	nt
COc1cccc(C(=O)Nc2ccc(F)cc2F)c1	-27.3%	39.2*	-10.3%	-19.0%	1.1%	59.1*
COc1cc(NC(=O)c2cc3nc(-c4ccc(C)cc4)cc(C(F)(F)F)n3n2)cc(OC)c1OC	nt	nt	nt	1.9%	nt	nt
CCCc1cc(=O)n2[nH]c(-c3ccc(Cl)cc3)cc2n1	-1.2%	56.8*	12.3%	4.1%	-15.7%	92.1*
CC(C)NC(=O)Cn1c(=O)nc(-c2ccccc2)c2ccccc21	nt	nt	nt	-2.0%	nt	nt
COc1cccc(OC)c1C(=O)Nc1cc(C)on1	5.1%	6.3	3.9%	-0.7%	nt	1.8
COc1cc(Cl)c(NS(=O)(=O)c2ccc(-c3cnc(C4CC4)o3)cc2)c(OC)c1	nt	nt	nt	3.1%	nt	nt
COc1ccc(NC(=O)Cn2c(=O)oc3cc(S(=O)(=O)NCc4ccccc4)ccc32)c(OC)c1	nt	nt	nt	-8.4%[15.4 µM]	nt	nt
COc1ccc(/C=N/N2C(=O)C3C4C=CC(CC4)C3C2=O)c(OC)c1 (configuration not stated)	-3.9%	45.3*	-4.9%	9.0%	-0.2%	54.7*
CC(=O)c1ccc(Oc2ccc(C(C)=O)cc2)cc1	6.1%	17.3*	-1.0%	-5.7%	0.3%	83.0
Cc1ccc(CNC(=O)Cn2c3ncccc3c(=O)n2-c2ccc(C)cc2)cc1	nt	nt	nt	-7.9%	nt	nt
Cc1ccc(C(=O)Nc2ncc(C)s2)o1	12.6µM*	35.2*	-17.8%	-20.6%	-0.5%	49.8
O=C(COC(=O)/C=C/c1cccc(C(F)(F)F)c1)NCc1ccco1	nt	nt	0.5%	-8.6%	nt	nt
CC1CCCC2(C1)NC(=S)N(c1ccccc1)N2 (configuration not stated)	-1.9%	28.4*	164.4%	-11.4%	-0.6%	27.5
ONC(=Nc1ccc(Cl)cc1)c1ccccc1	6.6%	17.8*	30.6%	6.3%	-16.8%	6.6
COc1ccc(S(=O)(=O)NCC(c2ccco2)S(=O)(=O)c2cccs2)cc1OC (configuration not stated)	nt	nt	nt	-4.6%	nt	nt
COc1cccc(-c2nc3ccccc3s2)c1O	-8.6%	27.3*	-2.7%	-10.1%	-7.8%	64.3
O=C(CCCCn1c(=O)c2ccccc2n(CC(=O)Nc2cccc(F)c2)c1=O)NCc1ccccc1Cl	nt	nt	nt	0.0%	nt	nt
CC1CCN(C(=O)c2[nH]cnc2C(=O)Nc2ccon2)CC1	nt	nt	2.4%	-2.2%	nt	nt
O=C(NNc1nc2ccccc2s1)c1ccccc1F	1.0%	28.5*	3.2%	-7.9%	9.4%	59.3*
N/C(=N\OC(=O)c1ccccc1Cl)c1ccc(Cl)cc1	-16.3%	48.7*	?	6.3%	-15.6%	62.9*
CCCCn1c(-c2csc(CC)c2)n[nH]c1=S	?	5.6	-3.7%	3.98µM*	17.7%	-7.0
CC[C@H](C)[C@H](NC(=O)CNC(=O)[C@@H](NC(=O)[C@@H](NC(=O)[C@H](Cc1ccc(O)cc1)NC(=O)[C@H](CC(C)C)NC(=O)[C@H](C)NC(=O)[C@H](CCC(N)=O)NC(=O)CNC(=O)[C@@H]1CCCN1C(=O)CNC(=O)[C@H](Cc1ccccc1)NC(=O)[C@H](Cc1cnc[nH]1)NC(=O)[C@@H](NC(=O)CNC(=O)[C@H](CCCNC(=N)N)NC(=O)[C@H](CCCNC(=N)N)NC(=O)[C@@H](NC(=O)[C@H](CC(N)=O)NC(=O)[C@@H](N)CS)[C@@H](C)O)[C@@H](C)CC)[C@@H](C)O)[C@@H](C)O)C(=O)O	nt	-7.8	nt	nt	0.9%	-4.2
Cc1csc(NC(=O)CSc2nc(C)cs2)n1	-0.2%	17.0*	-2.4%	2.9%	1.2%	25.1

Screens from PubChem BioAssay.
